# An excerpt weighted towards active compounds, which were near 4.8% of everything screened.
# SMARCA2 activ = increases SMARCA2 function in MMTV reporter cells; MG213 cells, MMTV-luciferase reporter, dexamethasone, overnight; activation, % at 9.1 µM; 370,000 tested, 1% active; AID 652017; in the data active = activation above about 7.8%
# hgDAF12 agonist = activates the H. glycines DAF-12 receptor ligand-binding domain. activation, % at 6.8 µM. 370,000 tested, 1.8% active. HEK293 GAL4-hgDAF12 UAS-luciferase reporter, agonist luminescence; normalized to butyrate control. AID 687014;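 active = activation above a cutoff set at the mean of all screened compounds plus 3 SD, cut at about 10% in these data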
# DAX1 inh-1 = inhibitors of DAX1 repression of SF-1 activated StAR promoter | HEK293T StAR-luciferase reporter, SF-1/DAX-1 repression relief | inhibition, % at 6.8 µM | 370,000 tested, 1.1% active | AID 652010;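 active = inhibition above the mean over all tested compounds plus 3 SD, cut at about 3.6% in these data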;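 also: higher inhibition means more luminescence from relief of DAX-1 repression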
# hcDAF12 agonist = activators of H. contortus DAF-12 nuclear receptor; HEK293 hcDAF-12 lit1-tk-luc reporter, luminescence; 0% DMSO, 100% Δ7-dafachronic acid; activation, % at 6.8 µM; 370,000 tested, 1.4% active; AID 652067;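 active = activation above the mean of all tested compounds plus 3 SD, cut at about 5.5% in these data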
# ssDAF12 agonist = activates DAF-12 receptor from parasite S. stercoralis. activation, % at 6.8 µM. HEK293 ssDAF-12/GRIP1 lit1-tk-luc reporter, luminescence; % of 3 µM dafachronic acid response. 370,000 tested, 1% active. AID 652126;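 active = activation above the mean over all tested compounds plus 3 SD, cut at about 0.9% in these data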
# DAX1 inh-2 = inhibits human nuclear receptor DAX1; 340,000 tested, 0.99% active; inhibition, % at 6.75 µM; AID 504766; P51843; HEK293 Gal4-DAX1 luciferase reporter, luminescence;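 active = inhibition above the mean over all tested compounds plus 3 SD, cut at about 4.2% in these data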;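 also: inhibition shows as a rise in luminescence from relieved DAX1 repression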
# SMARCA2 act conf = SMARCA2 activation, confirmation screen; shares compounds with SMARCA2 activ; MG213 cells, MMTV-luciferase with dexamethasone, luminescence, overnight; MG213 cells expressing E1A, Rb sequestered; DMSO wells 0%, reference activator 100%; activation, % at 9.1 µM; 3,500 tested, 30% active; AID 652260;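 active = activation above its plate's cutoff, the mean activation of tested wells plus 3 SD, cut at about 7.9% in these data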
# GAL4-VP16 Luc = counter-screen for SMARCA2 activators: GAL4-VP16 luciferase reporter activation; shares compounds with SMARCA2 activ; HEK293 GAL4-VP16 pG5luc reporter, luciferase luminescence; scaled: DMSO wells 0%, SAHA wells 100%; activation, % at 9.1 µM; 3,500 tested, 41% active; AID 686939;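 active = activation above the solvent-only control well mean plus 3 SD, averaged across control plates, cut at about 5.2% in these data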
# LXR ag = activates human LXR-beta, counter-screen for hcDAF-12 agonists. shares compounds with hcDAF12 agonist. HEK293 Gal4-LXR tk-luc reporter, luminescence, 24 h; normalized: DMSO 0%, positive control 100%. activation, % at 6.8 µM. 3,400 tested, under 10 active;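 active = mean percent activation of the reporter above a cutoff set as the average over tested compounds plus their standard deviation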
# Target sequence (P55055 whole entry, looked up, the tested form may be a part): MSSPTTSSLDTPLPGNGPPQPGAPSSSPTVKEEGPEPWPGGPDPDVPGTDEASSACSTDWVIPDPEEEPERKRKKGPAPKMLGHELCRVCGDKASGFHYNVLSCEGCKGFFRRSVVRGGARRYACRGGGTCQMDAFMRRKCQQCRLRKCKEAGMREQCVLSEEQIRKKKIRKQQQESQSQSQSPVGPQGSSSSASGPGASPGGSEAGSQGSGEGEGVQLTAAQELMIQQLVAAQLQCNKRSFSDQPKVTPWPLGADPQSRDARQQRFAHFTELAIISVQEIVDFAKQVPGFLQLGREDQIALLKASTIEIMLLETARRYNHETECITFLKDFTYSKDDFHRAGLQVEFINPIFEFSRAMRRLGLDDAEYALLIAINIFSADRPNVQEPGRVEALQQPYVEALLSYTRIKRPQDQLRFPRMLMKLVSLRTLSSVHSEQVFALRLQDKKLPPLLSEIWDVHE
# hcDAF12 ag = hcDAF-12 agonism, confirmation assay; shares compounds with hcDAF12 agonist; HEK293 hcDAF-12 lit1-tk-luc reporter, luminescence; % of Δ7-dafachronic acid response; activation, % at 6.8 µM; 3,400 tested, 61% active;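 active = mean activation across triplicate tests above the threshold derived from the earlier primary screen, cut at about 5.5% in these data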
# hgDAF12 ag = confirmation of H. glycines DAF-12 agonists; activation, % at 6.8 µM; 3,300 tested, 80% active; shares compounds with hgDAF12 agonist; HEK293 GAL4-hgDAF12 luciferase reporter, agonist mode; percent of butyrate response;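 active = mean activation over triplicate wells above the hit cutoff derived from the earlier primary screen, cut at about 11% in these data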
# LXRb DAF12 ctr = LXR-beta agonism as DAF-12 counter-screen. shares compounds with hgDAF12 agonist. HEK293 Gal4-LXR luciferase reporter, 24 h. activation, % at 6.8 µM. 3,300 tested, under 10 active;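 active = mean activation of the triplicate above a set limit carried over from the primary screen, none filed active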
# Numbers stand for hits; n = inactive; x = no result shown.
SMILES,SMARCA2 activ,hgDAF12 agonist,DAX1 inh-1,hcDAF12 agonist,ssDAF12 agonist,DAX1 inh-2,SMARCA2 act conf,GAL4-VP16 Luc,hgDAF12 ag,LXRb DAF12 ctr,others
Cn1cccc1C(=O)C(=O)Nc1cc(Cl)cc(Cl)c1,n,n,n,n,n,n,x,x,x,x,
O=C(O)c1ccc(/C=C/c2ccc3cccc(O)c3n2)cc1,8.0,15,n,n,n,n,16,6.2,11,n,
O=c1[nH]c(/C=C/c2ccccc2Cl)nc2ccccc12,8.6,14,n,n,n,n,13,9.1,21,n,
O=C(N/N=C/c1ccc2c(c1)OCO2)c1cccs1,9.2,24,4.4,6.1,1.5,n,11,7.8,19,n,
COc1cc(OC)cc(-c2nc3ccccc3s2)c1,8.2,17,n,8.6,n,n,11,n,15,n,LXR ag=n;hcDAF12 ag=13
O=C(Nc1ccccc1)c1cc2ccccc2o1,13,19,n,13,1.9,n,n,n,22,n,LXR ag=n;hcDAF12 ag=17
O=c1c(-c2ccc(O)cc2)coc2cc(O)cc(O)c12,9.0,17,n,n,n,4.2,14,11,n,n,
CCCCN1CC(COc2ccc(OC)cc2)OCCS1(=O)=O (configuration not stated),n,n,n,n,n,x,x,x,x,x,
Cc1c(C(=O)Nc2ccc(Oc3ccccc3)cc2)sc2nc3n(c(=O)c12)CCC3,n,n,n,n,n,n,x,x,x,x,
CCOc1ccc(/C=N/N(C)c2ccccc2)cc1OC,8.5,14,n,n,n,n,8.1,12,16,n,
Clc1ccc(-n2c(SCc3cccc4ccccc34)nnc2-c2ccco2)cc1,n,n,n,n,n,x,x,x,x,x,
CCOc1ccc(OCc2cccc(C(=O)N/N=C/c3cccnc3)c2)cc1,8.5,15,3.7,n,n,n,13,21,19,n,
O=C(c1ccccc1)N1CC[C@H]2[C@H](CCCN2Cc2cc(F)cc(F)c2)C1,n,n,n,n,n,x,x,x,x,x,
CCC(=O)N1CCN(c2ccc(NC(=O)c3ccc(Br)o3)cc2)CC1,n,n,n,n,n,n,x,x,x,x,
Cc1ccccc1NC(=S)c1ccc2ccccc2n1,8.2,13,n,14,1.3,n,16,7.6,13,n,LXR ag=n;hcDAF12 ag=7.9
S=C(c1cccs1)N1CCCC1,n,n,n,n,n,n,x,x,x,x,
COc1ccc(OCc2cccc(C(=O)NN)c2)cc1,13,18,3.9,n,n,n,9.4,16,21,n,
COc1ccccc1CNC(=O)COC(=O)c1cccnc1SCC(=O)NCc1ccccc1OC,n,n,n,n,n,n,x,x,x,x,
COc1cccc(NC(=O)COC(=O)c2c(F)cccc2F)c1,n,n,n,n,n,n,x,x,x,x,
Cc1cc(OCC(=O)N(C)C2CCCCC2)ccc1Cl,10,17,3.6,n,n,n,n,17,n,n,
Cc1ccc(NC(=O)OCCN(C)C(=O)Nc2ccc(C)cc2C)c(C)c1,n,n,n,n,n,x,x,x,x,x,
Cc1ccc(C(C[N+](=O)[O-])c2c(C)[nH]n(-c3ccccc3)c2=O)cc1 (configuration not stated),n,n,n,n,n,n,x,x,x,x,
COC(=O)[C@]12C[C@H](CC(=O)NCc3cccs3)C(=O)N(CCC3=CCCCC3)C1=C[C@H](C1CCCC1)O[C@@H]2C,n,n,n,n,n,x,x,x,x,x,
c1ccc(OCc2nc(-c3cccs3)no2)cc1,11,16,n,n,n,n,9.2,6.6,13,n,
N#C/C(=C\c1ccc(OCc2ccc(C(=O)O)cc2)cc1)C(=O)N1CCOCC1,10,19,n,14,1.6,n,n,15,21,n,LXR ag=n;hcDAF12 ag=7.8
SMILES,SMARCA2 activ,hgDAF12 agonist,DAX1 inh-1,hcDAF12 agonist,ssDAF12 agonist,DAX1 inh-2,SMARCA2 act conf,GAL4-VP16 Luc,hgDAF12 ag,LXRb DAF12 ctr,others
COc1cc(/C=C/c2nc3ccccc3c(=O)[nH]2)ccc1O,9.0,17,3.7,n,n,n,13,12,11,n,
OCCCN=c1cc(-c2ccccc2)oc2ccc(Cl)cc12,12,18,n,n,n,n,37,6.3,11,n,
Cc1occc1C(=O)N/N=C/C(Br)=C/c1ccccc1,14,17,n,n,n,n,8.2,15,14,n,
O=C(COc1cccc2cccnc12)Nc1nccs1,9.2,14,n,n,n,n,9.0,12,10,n,
CCc1ccc(NC(=O)c2cccc(C(=O)Nc3ccc(CC)cc3)n2)cc1,n,n,n,n,n,n,x,x,x,x,
Nc1ccccc1C(=O)NN=Cc1cccc([N+](=O)[O-])c1,9.1,25,4.3,n,n,x,15,n,15,n,
CCCn1c(=NC(=O)c2ccco2)c(C(=O)OCC)cc2c(=O)n3ccccc3nc21,13,13,n,n,n,n,n,n,n,n,
O=C(Nc1ccc([N+](=O)[O-])cc1Cl)c1cccc([N+](=O)[O-])c1,n,n,n,n,n,n,x,x,x,x,
CCCN1CCS(=O)(=O)N(Cc2cn(Cc3ccc(OC)cc3)nn2)C(C(=O)OC)C1 (configuration not stated),n,n,n,n,n,x,x,x,x,x,
COc1ccc(CCNC(=O)Cn2nc(-c3ccccc3)ccc2=O)cc1,n,n,n,n,n,x,x,x,x,x,
CN(C)c1ccc(NC(=O)Nc2cccc(Cl)c2)cc1,9.7,17,n,n,n,n,n,15,16,n,
C=CCn1c(COc2ccc(C)cc2)nnc1SCC(=O)Nc1cc(Cl)cc(Cl)c1,n,n,n,n,n,x,x,x,x,x,
O=C(Nc1cccnc1)c1ccc(CSc2ccccc2)cc1,n,n,n,n,n,n,x,x,x,x,

# From PubChem BioAssay
